Assays:
Type in all cases: functional
[1] = system: Plasmodium falciparum; assay: GSK_TCMDC: Inhibition of Plasmodium falciparum 3D7 in whole red blood cells, using parasite LDH activity as an index of growth. Test compounds present at 2uM
[2] = system: Plasmodium falciparum; assay: GSK_TCMDC: Inhibition of Plasmodium falciparum Dd2 in whole red blood cells, using parasite LDH activity as an index of growth. Test compounds present at 2uM
[3] = system: HepG2; assay: GSK_TCMDC: Percent inhibition of human HepG2 cell line. Test compounds present at 10uM.

| SMILES | Inhibition [1] [%] | Inhibition [2] [%] | Inhibition [3] [%] |
| --- | --- | --- | --- |
| Cl.Oc1ccc2c(c1NCC1CCCCC1)CCCC2 | 99 | 99 | 11 |
| Cc1ccc(NC(=O)N2CCN(CCCCCNC(=O)/C=C/c3ccc(Cl)c(Cl)c3)CC2)cc1C | 94 | 0 | 7 |
| CCOC(=O)c1c(SCc2cccc(F)c2F)[nH]c2ccccc2c1=O | 98 | 95 | 1 |
| Cl.N#Cc1ccc2c(c1)CCN(CCC1CCC(NC(=O)c3ccc(-c4ccccc4)s3)CC1)CC2 (configuration not stated) | 99 | 36 | 6 |
| Cc1ccc(CNC(=O)c2cc3c(=O)n4cccc(C)c4nc3n(CCN3CCOCC3)c2=N)cc1 | 97 | 21 | 31 |
| CCCCCCCCN1CCCN(C(=O)c2cccc(NC(=O)Nc3ccc4ccccc4c3)c2)CC1.O=C(O)C(F)(F)F | 97 | 39 | 39 |
| CCc1ccc(C2CCN(CCCCNC(=O)c3ccc(NC(=O)c4ccc(Cl)cc4)cc3)CC2)cc1 | 100 | 63 | 15 |
| O=C(c1ccc(-c2cnc3[nH]cc(-c4ccc(C(=O)N5CCOCC5)cc4)c3c2)cc1)N1CCOCC1 | 91 | 0 | 19 |
| O=C(c1ccco1)N1CCN(c2nc(-c3ccc(Cl)cc3)nc3ccccc23)CC1 | 96 | 91 | 13 |
| COc1ccc2nc3ccccc3c(NCCN3CCN(C)CC3)c2c1 | 81 | 10 | 11 |
| COc1ccc2nc(-c3cccc(C)n3)nc(Nc3ccncc3)c2c1 | 100 | 42 | 0 |
| Cc1ccc(NCC(=O)Nc2ccc(F)c(Cl)c2)cc1S(=O)(=O)N1CCOCC1 | 98 | 97 | 2 |
| COc1ccc(NC(=O)Nc2ccc(-c3cccc(-c4nc5cccc(C)c5[nH]4)c3)cc2)cc1 | 100 | 75 | 33 |
| CC(C)(C)C1CCc2nc(N)nc(N)c2C1.Cl (configuration not stated) | 94 | 38 | 69 |
| COc1ccc(F)cc1-c1ccc(C(=O)N2CCCN(c3ccc(C(F)(F)F)cn3)CC2)cc1 | 100 | 100 | 4 |
| CN1CCN(Cc2ccc(-c3ccc4c(Nc5ccc(F)cc5Cl)ccnc4c3)o2)CC1 | 100 | 100 | 8 |
| O=C(Nc1ccc(Cl)cc1)Nc1cccc(-c2cccc(-c3nc4cc(F)ccc4[nH]3)c2)c1 | 100 | 84 | 79 |
| O=C(Nc1cn(-c2ccc(OCc3cccc(F)c3)c(Cl)c2)c2ncncc12)c1ccncc1 | 100 | 81 | 13 |
| O=C(O)C(F)(F)F.c1cc(-c2ccc(CNCCc3ccncc3)cc2)cc(-c2nc3ccccc3[nH]2)c1 | 100 | 99 | 41 |
| COc1cc(Nc2ccnc3cc(-c4ccccn4)ccc23)cc(OC)c1OC.Cl | 91 | 0 | 0 |

| SMILES | Inhibition [1] [%] | Inhibition [2] [%] | Inhibition [3] [%] |
| --- | --- | --- | --- |
| c1ccc(Oc2ccc(Nc3ccnc(Nc4ccc(CN5CCOCC5)cc4)n3)cc2)cc1 | 92 | 38 | 46 |
| COc1ccc(NS(=O)(=O)c2cc(NC(=O)Cn3ccccc3=O)ccc2N2CCCCC2)cc1 | 92 | 83 | 20 |
| Cc1ccc(F)cc1S(=O)(=O)Nc1cccc(CCN2CCC(N3CCCCC3)CC2)c1 | 96 | 9 | 15 |
| COc1cccc(CCNCCCCCCNCCc2ccc(Cl)cc2)c1.Cl | 100 | 3 | 32 |
| COc1cc2ncnc(Nc3ccc(OCc4ccccc4Br)c(OC)c3)c2cc1OC.Cl | 100 | 62 | 11 |
| O=C(O)C(F)(F)F.O=S(=O)(NCCN1CCCC1)c1cccc(-c2ccccc2CNC2Cc3ccccc3C2)c1 | 99 | 76 | 35 |
| O=C(NCc1cccc(Cl)c1)c1ccc(CNC2CCN(Cc3ccccc3)CC2)cc1.O=C(O)C(F)(F)F | 100 | 50 | 13 |
| COc1ccc(N(C)Cc2cnc3nc(N)nc(N)c3n2)cc1 | 98 | 0 | 15 |
| Cl.OCCNc1nc(Nc2cccc(O)c2)nc2ccccc12 | 96 | 55 | 3 |
| Cn1nc(C(F)(F)F)c(-c2ccc(F)cc2)c1NC(=O)Nc1ccccc1 | 100 | 99 | 3 |
| COc1ccc2ncc(F)c(CCN3CCC(NCc4cc5c(cn4)OCCS5)CC3)c2c1.Cl | 89 | 40 | 4 |
| Cc1ccc(Oc2ccccc2NC(=O)CCc2nc3ccccc3c(=O)[nH]2)cc1 | 100 | 99 | 3 |
| N#Cc1ccc(-c2ccc(C(=O)NCCCCN3CCC(c4cc(Br)c5c(c4O)CCCC5)CC3)cc2)cc1 | 100 | 50 | 93 |
| Cl.Oc1cc(Nc2ccnc3ccc(I)cc23)c(F)cc1Cl | 95 | 13 | 20 |
| COc1ccc(CCN(C)CCOc2ccc(NC(=O)c3cccc4c(=O)c5cc(SC)ccc5[nH]c34)cc2)cc1OC | 97 | 82 | 52 |
| CN1CCC(N(Cc2ccc(-c3ccc(Cl)cc3)cc2)C(=O)Cn2c(CCc3cccc(F)c3F)cc(=O)c3ccccc32)CC1.O=C(O)C(O)C(O)C(=O)O | 97 | 88 | 93 |
| Cc1cccc2nc(-c3ccc(-c4cccc(C(=O)NCCc5cn(C)cn5)c4)s3)[nH]c12 | 92 | 17 | 27 |
| Cc1cc(=NN=Cc2ccccc2F)c2cc(F)ccc2[nH]1 | 100 | 97 | 9 |
| OC[C@H](Nc1nc(C(Oc2ccccc2)c2ccccc2)nc2[nH]ncc12)c1ccccc1 (some centres not stated) | 98 | 45 | 0 |
| CCC(C)c1ccc(Nc2nc(C)cc(N(CC)CCCN3CCCCC3)n2)cc1.O=C(O)C(F)(F)F (configuration not stated) | 100 | 83 | 55 |

| SMILES | Inhibition [1] [%] | Inhibition [2] [%] | Inhibition [3] [%] |
| --- | --- | --- | --- |
| CN1CCC(C(=O)Nc2ccc(-c3ccc(-c4nc5ccccc5[nH]4)cc3)cc2)CC1 | 100 | 94 | 28 |
| Cc1ccc(S(=O)(=O)n2nccc2-c2c(-c3ccc(Cl)cc3)noc2C)cc1 | 97 | 97 | 0 |
| CC(C)CC1(C(=O)OC(C)(C)C)CC(C(=O)OC(C)(C)C)C(c2cccs2)N1C(=O)c1ccc(C(C)(C)C)cc1 (configuration not stated) | 100 | 100 | 21 |
| CCC[C@@H]([C@@H](CC1CCCCC1)C(=O)N[C@H](C(=O)Nc1nccs1)C(C)(C)SCCOCCOCC)N(O)C=O | 100 | 97 | 40 |
| COc1cc(Nc2ccc3cc(S(=O)(=O)N4CCCCC4C)ccc3n2)cc(OC)c1OC (configuration not stated) | 88 | 78 | 0 |
| COc1cccc(C(=O)Nc2nonc2-c2ccc(OC)c(OC)c2)c1 | 97 | 50 | 7 |
| CC(C)(CNCc1ccc(C(F)(F)F)cc1)c1nc(-c2ccnc(N)n2)c(-c2ccc(Cl)c(O)c2)[nH]1.Cl | 100 | 37 | 32 |
| Cl.N#Cc1ccc2c(c1)CCN(CCC1CCC(NC(=O)c3cc4ccccc4[nH]3)CC1)CC2 (configuration not stated) | 89 | 25 | 17 |
| Cc1ccc(OC2CCN(CCCCC3(C)C(=O)Nc4ccccc43)CC2)cc1.Cl (configuration not stated) | 100 | 2 | 63 |
| CC(=O)c1ccc(O)c(CC(O)CO)c1 (configuration not stated) | 100 | 0 | 3 |
| Oc1cccc(/C=N/Nc2ccnc3cc(Cl)ccc23)c1 | 100 | 95 | 0 |
| O=C(Nc1ccc(-c2cccc(-c3nc4cc(C(F)(F)F)ccc4[nH]3)c2)cc1)c1ccc(=O)[nH]n1 | 87 | 13 | 72 |
| CCCc1ccc(-c2csc(NC(=O)c3ccc([N+](=O)[O-])o3)n2)cc1 | 85 | 13 | 72 |
| COc1ccc(NC(=O)c2ccc(OCCCCCCCOc3ccc(C(=O)Nc4ccc(OC)c(N5CCN(C)CC5)c4)cc3)cc2)cc1N1CCN(C)CC1.O=C(O)C(=O)O | 96 | 91 | 98 |
| CCN(CC)CCN(Cc1ccc(-c2ccc(C(F)(F)F)cc2)cc1)C(=O)Cn1c(CCc2cc(F)c(F)cc2F)nc(=O)c2ccccc21.O=C(O)C(O)C(O)C(=O)O | 99 | 50 | 39 |
| CC(C)(C)c1nn(-c2ccccc2)c2[nH]c(=O)c(CNCc3ccccc3)cc12 | 90 | 91 | 5 |
| O=[N+]([O-])c1cccc(-n2nc(NCc3ccc(Cl)cc3)nc2-c2ccc(F)c(C(F)(F)F)c2)c1 | 98 | 93 | 6 |
| O=C(Nc1ccc(S(=O)(=O)N2CCCCCC2)cc1)c1cc(-c2ccccc2O)n[nH]1 | 100 | 76 | 16 |
| O=C(COc1ccccc1Cl)N1CCc2cc3nccc(N4CCN5CCC[C@H]5C4)c3cc21 | 91 | 99 | 4 |

Reference: ChEMBL document CHEMBL1157539, “Thousands of chemical starting points for antimalarial lead identification” (Nature, 2010)
